# How the values were obtained:
# Test in all cases: DAPPL (digital affinity profiling via proximity ligation, sequencing); 10 mM Tris-HCl pH 7.5, 50 mM NaCl, 1 mM DTT, 4% glycerol, room temperature, 30 min; GST-TFs on glutathione beads, 16-mer random dsDNA library, 0.1% formaldehyde crosslink after washing; high values mean tight binding
# [1] = target: T1, FLI1 (Homo sapiens, UniProt Q01543 1-452); details: protein: recombinant; tags: N-terminal GST; dsDNA, one strand shown
# T1 sequence: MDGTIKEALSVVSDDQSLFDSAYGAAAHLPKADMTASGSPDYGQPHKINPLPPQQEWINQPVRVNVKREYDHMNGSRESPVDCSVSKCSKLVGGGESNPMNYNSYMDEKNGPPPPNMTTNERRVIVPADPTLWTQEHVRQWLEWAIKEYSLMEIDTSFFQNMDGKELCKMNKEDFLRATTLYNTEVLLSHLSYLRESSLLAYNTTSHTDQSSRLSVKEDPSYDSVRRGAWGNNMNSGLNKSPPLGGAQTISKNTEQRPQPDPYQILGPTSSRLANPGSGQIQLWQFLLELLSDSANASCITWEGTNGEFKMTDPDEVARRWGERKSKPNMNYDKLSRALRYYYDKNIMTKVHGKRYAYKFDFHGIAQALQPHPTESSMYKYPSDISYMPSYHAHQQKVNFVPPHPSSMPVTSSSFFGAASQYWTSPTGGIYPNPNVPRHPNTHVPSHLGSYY
# Summary of the method: (§1)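 A tag-only sample was pooled with DNA-barcoded human transcription factors that had been expressed in yeast as GST fusions and captured on glutathione beads. The pools were incubated for 30 min at room temperature with 200 nmole of a random double-stranded 16-mer DNA library in Tris/NaCl/DTT/glycerol buffer, then washed, crosslinked with 0.1% formaldehyde, proximity-ligated (BsaI/T4 ligase, 1 h, 37 °C), PCR-amplified and sequenced on an Illumina NextSeq500. Binding signal is each hexamer's read frequency for a factor divided by its frequency for the tag-only sample.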
# [2] = target: T2, ELK1 (Homo sapiens, UniProt P19419 1-428); details: protein: recombinant; tags: N-terminal GST; dsDNA, one strand shown
# T2 sequence: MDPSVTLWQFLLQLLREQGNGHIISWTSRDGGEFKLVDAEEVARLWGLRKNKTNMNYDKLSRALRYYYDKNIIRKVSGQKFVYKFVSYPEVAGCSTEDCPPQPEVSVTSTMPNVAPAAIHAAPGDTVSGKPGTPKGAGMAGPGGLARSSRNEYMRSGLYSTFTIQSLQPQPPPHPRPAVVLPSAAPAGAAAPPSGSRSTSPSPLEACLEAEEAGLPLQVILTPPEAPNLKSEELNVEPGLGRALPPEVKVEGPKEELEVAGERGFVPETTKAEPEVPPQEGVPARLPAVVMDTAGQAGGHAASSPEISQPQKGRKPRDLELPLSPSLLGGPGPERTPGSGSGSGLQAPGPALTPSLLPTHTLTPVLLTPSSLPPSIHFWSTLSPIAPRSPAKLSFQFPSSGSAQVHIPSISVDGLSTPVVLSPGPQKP
# Summary of the method: as §1
# [3] = target: T3, GABPA (Homo sapiens, UniProt Q06546 1-454); details: protein: recombinant; tags: N-terminal GST; dsDNA, one strand shown
# T3 sequence: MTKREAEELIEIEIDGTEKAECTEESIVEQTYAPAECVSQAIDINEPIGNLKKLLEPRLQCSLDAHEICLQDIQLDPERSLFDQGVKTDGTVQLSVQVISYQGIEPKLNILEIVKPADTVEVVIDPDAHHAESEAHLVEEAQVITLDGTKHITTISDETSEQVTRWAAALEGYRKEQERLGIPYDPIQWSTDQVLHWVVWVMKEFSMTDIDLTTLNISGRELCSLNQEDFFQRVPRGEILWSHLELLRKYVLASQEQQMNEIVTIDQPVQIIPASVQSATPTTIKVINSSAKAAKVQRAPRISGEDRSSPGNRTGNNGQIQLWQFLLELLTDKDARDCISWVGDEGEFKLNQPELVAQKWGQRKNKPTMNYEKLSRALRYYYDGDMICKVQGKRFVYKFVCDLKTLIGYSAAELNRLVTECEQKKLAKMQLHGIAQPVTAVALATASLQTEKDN
# Summary of the method: as §1
# [4] = target: T4, ERG (Homo sapiens, UniProt P11308 1-479); details: protein: recombinant; tags: N-terminal GST; dsDNA, one strand shown
# T4 sequence: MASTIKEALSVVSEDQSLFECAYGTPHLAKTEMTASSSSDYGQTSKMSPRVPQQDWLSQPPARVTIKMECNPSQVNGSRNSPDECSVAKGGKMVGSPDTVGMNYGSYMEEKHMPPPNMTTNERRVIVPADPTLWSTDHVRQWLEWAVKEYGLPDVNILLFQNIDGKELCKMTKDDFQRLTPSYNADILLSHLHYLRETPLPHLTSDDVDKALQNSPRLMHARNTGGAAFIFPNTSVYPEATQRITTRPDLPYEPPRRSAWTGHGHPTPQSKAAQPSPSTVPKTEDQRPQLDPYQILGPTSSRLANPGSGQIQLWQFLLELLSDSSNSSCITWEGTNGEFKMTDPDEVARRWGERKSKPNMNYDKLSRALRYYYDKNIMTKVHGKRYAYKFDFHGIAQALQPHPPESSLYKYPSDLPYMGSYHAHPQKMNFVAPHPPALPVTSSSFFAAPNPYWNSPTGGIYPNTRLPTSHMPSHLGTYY
# Summary of the method: as §1
# [5] = target: ELF1 (Homo sapiens, UniProt P32519 1-619); details: protein: recombinant; tags: N-terminal GST; dsDNA, one strand shown
# Summary of the method: as §1
# [6] = target: T5, EHF (Homo sapiens, UniProt Q9NZC4 1-300); details: protein: recombinant; tags: N-terminal GST; dsDNA, one strand shown
# T5 sequence: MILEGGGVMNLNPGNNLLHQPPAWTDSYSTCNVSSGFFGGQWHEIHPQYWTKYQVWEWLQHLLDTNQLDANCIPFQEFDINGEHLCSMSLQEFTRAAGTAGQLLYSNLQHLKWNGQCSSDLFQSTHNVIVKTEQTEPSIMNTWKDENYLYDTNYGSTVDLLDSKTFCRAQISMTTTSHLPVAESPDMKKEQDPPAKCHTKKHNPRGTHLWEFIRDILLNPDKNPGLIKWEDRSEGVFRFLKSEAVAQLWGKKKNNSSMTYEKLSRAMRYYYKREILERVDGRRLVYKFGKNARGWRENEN
# Summary of the method: as §1
# [7] = target: SPI1 (Homo sapiens, UniProt P17947 1-270); details: protein: recombinant; tags: N-terminal GST; dsDNA, one strand shown
# Summary of the method: as §1
# [8] = target: SPIB (Homo sapiens, UniProt Q01892 1-262); details: protein: recombinant; tags: N-terminal GST; dsDNA, one strand shown
# Summary of the method: as §1
# [9] = target: T6, ELK3 (Homo sapiens, UniProt P41970 1-407); details: protein: recombinant; tags: N-terminal GST; dsDNA, one strand shown
# T6 sequence: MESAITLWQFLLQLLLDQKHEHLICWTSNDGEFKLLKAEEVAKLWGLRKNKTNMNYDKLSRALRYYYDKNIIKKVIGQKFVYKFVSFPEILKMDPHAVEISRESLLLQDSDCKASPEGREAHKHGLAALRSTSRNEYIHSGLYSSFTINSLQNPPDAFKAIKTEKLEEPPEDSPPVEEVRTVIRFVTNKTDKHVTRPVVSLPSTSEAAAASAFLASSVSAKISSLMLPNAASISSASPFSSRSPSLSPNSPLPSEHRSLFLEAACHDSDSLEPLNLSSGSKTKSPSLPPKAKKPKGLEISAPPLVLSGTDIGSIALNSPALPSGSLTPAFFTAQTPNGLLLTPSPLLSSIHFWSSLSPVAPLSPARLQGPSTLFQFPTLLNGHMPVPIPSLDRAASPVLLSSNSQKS
# Summary of the method: as §1
# [10] = target: T7, FEV (Homo sapiens, UniProt Q99581 1-238); details: protein: recombinant; tags: N-terminal GST; dsDNA, one strand shown
# T7 sequence: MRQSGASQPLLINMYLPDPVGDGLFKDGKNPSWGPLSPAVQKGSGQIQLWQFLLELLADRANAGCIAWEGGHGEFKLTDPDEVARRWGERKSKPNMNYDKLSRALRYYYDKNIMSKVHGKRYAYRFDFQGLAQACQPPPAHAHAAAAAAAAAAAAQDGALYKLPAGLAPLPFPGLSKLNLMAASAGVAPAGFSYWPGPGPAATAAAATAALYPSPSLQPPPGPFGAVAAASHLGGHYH
# Summary of the method: as §1
# [11] = target: ETV5 (Homo sapiens, UniProt P41161 1-510); details: protein: recombinant; tags: N-terminal GST; dsDNA, one strand shown
# Summary of the method: as §1
# [12] = target: HSF1 (Homo sapiens, UniProt Q00613 1-529); details: protein: recombinant; tags: N-terminal GST; chain copies: 3; dsDNA, one strand shown
# Summary of the method: as §1
# [13] = target: T8, SPIC (Homo sapiens, UniProt Q8N5J4 1-248); details: protein: recombinant; tags: N-terminal GST; dsDNA, one strand shown
# T8 sequence: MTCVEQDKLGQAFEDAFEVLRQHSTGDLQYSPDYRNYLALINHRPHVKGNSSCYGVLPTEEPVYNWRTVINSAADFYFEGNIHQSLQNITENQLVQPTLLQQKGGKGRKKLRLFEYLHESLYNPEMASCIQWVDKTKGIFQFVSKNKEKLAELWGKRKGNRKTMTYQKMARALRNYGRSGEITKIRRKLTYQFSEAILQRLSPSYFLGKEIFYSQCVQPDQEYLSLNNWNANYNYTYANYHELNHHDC
# Summary of the method: as §1
# [14] = target: ELF4 (Homo sapiens, UniProt Q99607 1-663); details: protein: recombinant; tags: N-terminal GST; dsDNA, one strand shown
# Summary of the method: as §1
# [15] = target: T9, ELK4 (Homo sapiens, UniProt P28324-2 1-405); details: protein: recombinant; tags: N-terminal GST; dsDNA, one strand shown
# T9 sequence: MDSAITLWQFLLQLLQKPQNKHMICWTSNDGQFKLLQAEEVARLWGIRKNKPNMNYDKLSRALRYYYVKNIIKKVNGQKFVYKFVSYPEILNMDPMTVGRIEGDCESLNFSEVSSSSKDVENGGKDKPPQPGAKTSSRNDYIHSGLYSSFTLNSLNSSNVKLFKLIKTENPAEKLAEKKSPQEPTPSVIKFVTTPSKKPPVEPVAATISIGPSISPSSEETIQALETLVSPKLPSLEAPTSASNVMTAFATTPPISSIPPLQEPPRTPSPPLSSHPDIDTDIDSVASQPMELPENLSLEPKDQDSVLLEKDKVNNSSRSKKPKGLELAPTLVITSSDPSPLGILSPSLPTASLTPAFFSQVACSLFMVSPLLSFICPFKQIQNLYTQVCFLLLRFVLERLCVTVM
# Summary of the method: as §1
# [16] = target: T10, ETV2 (Homo sapiens, UniProt O00321 1-342); details: protein: recombinant; tags: N-terminal GST; dsDNA, one strand shown
# T10 sequence: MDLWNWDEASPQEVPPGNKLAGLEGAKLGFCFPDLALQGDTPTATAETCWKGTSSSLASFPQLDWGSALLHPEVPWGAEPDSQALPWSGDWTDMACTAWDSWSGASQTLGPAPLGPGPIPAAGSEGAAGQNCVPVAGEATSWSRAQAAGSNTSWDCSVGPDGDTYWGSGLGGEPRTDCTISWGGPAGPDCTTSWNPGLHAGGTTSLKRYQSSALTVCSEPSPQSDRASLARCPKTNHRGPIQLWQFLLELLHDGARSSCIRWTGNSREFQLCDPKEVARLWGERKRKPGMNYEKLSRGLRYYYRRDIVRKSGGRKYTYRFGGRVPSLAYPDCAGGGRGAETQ
# Summary of the method: as §1
# [17] = target: T11, ELF3 (Homo sapiens, UniProt P78545 1-371); details: protein: recombinant; tags: N-terminal GST; dsDNA, one strand shown
# T11 sequence: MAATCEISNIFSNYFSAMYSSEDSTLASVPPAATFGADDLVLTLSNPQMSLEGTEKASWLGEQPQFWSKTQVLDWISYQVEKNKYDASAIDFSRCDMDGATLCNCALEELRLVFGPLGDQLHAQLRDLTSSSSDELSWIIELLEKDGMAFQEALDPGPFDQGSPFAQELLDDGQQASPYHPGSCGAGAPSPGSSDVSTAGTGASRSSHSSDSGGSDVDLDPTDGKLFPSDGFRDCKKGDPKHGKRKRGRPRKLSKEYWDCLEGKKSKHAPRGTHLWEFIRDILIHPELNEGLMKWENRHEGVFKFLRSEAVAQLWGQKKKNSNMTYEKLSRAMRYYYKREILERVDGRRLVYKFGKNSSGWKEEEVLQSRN
# Summary of the method: as §1
# [18] = target: CRX (Homo sapiens, UniProt O43186 1-299); details: protein: recombinant; tags: N-terminal GST; dsDNA, one strand shown
# Summary of the method: as §1
# [19] = target: ETV1 (Homo sapiens, UniProt P50549 1-477); details: protein: recombinant; tags: N-terminal GST; dsDNA, one strand shown
# Summary of the method: as §1
# Sequence of ETV5 (P41161 whole entry): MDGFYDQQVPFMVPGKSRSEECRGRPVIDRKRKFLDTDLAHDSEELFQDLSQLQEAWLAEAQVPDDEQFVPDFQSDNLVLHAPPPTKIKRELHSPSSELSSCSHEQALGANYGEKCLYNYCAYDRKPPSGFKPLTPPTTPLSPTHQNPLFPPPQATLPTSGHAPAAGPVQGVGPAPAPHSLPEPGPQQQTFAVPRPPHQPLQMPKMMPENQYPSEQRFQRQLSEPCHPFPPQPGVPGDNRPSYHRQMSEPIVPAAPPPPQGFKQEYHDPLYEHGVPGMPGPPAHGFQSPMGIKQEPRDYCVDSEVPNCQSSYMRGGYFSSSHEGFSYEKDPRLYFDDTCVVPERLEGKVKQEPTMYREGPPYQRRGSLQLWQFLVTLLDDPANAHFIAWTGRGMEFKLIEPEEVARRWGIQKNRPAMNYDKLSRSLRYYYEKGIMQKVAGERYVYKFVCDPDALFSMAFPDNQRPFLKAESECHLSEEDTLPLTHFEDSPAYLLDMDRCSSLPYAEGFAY
# Sequence of CRX (O43186 whole entry): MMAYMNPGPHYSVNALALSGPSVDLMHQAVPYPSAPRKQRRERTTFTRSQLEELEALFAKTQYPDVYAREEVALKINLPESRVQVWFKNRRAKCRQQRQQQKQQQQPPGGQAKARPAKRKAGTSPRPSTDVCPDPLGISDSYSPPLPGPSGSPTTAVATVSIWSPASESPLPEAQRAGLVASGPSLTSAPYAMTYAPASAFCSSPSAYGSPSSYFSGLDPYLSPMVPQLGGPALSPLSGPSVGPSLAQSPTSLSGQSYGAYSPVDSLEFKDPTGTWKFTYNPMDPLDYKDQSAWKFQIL
# Sequence of SPIB (Q01892 whole entry): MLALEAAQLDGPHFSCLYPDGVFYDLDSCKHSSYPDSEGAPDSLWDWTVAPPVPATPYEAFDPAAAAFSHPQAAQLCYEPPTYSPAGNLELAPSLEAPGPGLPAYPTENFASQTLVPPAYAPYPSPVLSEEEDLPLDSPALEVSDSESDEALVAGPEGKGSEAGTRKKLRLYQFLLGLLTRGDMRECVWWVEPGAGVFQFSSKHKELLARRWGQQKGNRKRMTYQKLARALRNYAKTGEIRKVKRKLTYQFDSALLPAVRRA
# Sequence of ELF1 (P32519 whole entry): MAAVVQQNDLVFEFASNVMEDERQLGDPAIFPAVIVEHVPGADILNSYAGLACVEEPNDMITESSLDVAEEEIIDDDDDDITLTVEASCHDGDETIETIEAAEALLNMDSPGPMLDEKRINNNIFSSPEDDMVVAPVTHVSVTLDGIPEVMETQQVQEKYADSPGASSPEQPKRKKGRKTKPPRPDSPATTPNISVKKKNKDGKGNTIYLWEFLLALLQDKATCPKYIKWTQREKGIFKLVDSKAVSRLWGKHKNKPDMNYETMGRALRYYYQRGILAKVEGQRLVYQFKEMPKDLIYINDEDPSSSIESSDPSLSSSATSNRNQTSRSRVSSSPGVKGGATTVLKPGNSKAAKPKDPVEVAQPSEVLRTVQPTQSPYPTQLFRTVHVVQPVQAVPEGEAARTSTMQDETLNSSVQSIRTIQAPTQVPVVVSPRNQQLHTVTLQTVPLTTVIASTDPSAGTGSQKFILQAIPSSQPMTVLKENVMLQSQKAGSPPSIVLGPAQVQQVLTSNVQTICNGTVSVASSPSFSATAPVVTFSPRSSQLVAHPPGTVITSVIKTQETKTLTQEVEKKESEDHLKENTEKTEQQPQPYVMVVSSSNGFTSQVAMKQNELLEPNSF
# Sequence of HSF1 (Q00613 whole entry): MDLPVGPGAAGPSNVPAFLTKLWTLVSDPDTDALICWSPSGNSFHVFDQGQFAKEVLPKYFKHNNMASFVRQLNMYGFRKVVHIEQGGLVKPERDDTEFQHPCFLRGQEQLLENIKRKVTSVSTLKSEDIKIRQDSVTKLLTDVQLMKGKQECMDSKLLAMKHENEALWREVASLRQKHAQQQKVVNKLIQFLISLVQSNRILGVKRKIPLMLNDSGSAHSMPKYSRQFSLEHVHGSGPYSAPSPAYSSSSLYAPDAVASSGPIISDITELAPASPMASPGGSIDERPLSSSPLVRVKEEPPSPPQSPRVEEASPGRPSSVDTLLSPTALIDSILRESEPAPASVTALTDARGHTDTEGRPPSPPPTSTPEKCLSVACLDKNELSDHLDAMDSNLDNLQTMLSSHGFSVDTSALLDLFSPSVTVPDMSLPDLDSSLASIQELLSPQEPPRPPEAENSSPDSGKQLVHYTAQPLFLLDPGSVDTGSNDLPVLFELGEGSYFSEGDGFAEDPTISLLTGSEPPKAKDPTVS
# Sequence of ELF4 (Q99607 whole entry): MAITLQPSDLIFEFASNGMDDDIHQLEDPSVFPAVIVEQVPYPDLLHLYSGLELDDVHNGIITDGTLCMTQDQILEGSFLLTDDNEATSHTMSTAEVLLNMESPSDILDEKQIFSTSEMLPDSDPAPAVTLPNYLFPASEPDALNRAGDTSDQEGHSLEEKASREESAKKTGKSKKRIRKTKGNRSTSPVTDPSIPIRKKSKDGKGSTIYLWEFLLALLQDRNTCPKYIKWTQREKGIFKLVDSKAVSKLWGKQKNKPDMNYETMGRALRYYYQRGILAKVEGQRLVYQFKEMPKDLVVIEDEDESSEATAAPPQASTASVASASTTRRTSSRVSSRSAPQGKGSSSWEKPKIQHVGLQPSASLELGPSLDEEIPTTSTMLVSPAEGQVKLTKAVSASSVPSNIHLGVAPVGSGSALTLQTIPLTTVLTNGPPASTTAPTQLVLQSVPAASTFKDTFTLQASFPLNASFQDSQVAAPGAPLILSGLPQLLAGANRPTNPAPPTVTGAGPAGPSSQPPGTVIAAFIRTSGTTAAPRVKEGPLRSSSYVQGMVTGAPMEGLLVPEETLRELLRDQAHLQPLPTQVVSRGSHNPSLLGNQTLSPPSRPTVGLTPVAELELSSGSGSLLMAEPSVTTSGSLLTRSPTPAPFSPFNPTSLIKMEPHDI
# Sequence of ETV1 (P50549 whole entry): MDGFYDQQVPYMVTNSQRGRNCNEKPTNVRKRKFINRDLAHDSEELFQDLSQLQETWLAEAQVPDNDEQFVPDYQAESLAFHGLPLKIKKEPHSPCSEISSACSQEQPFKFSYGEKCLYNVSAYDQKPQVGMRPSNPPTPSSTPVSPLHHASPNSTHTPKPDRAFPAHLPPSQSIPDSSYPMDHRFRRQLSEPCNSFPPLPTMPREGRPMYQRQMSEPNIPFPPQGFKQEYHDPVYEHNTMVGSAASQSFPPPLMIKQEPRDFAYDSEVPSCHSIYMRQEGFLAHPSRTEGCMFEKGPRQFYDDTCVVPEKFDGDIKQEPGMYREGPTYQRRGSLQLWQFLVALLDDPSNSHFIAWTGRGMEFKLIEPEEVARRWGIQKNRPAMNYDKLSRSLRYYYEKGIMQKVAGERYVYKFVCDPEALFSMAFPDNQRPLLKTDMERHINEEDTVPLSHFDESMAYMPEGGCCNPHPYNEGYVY
sequence,measurement,setting,value
TTTAGC,binding signal,[1],"1.04 fold enrichment (6-mer frequency, TF over GST control)"
same,binding signal,[2],"1.05 fold enrichment (6-mer frequency, TF over GST control)"
same,binding signal,[3],"1.2 fold enrichment (6-mer frequency, TF over GST control)"
same,binding signal,[4],"1.16 fold enrichment (6-mer frequency, TF over GST control)"
same,binding signal,[5],"1.19 fold enrichment (6-mer frequency, TF over GST control)"
same,binding signal,[6],"1.12 fold enrichment (6-mer frequency, TF over GST control)"
same,binding signal,[7],"1.05 fold enrichment (6-mer frequency, TF over GST control)"
same,binding signal,[8],"1.14 fold enrichment (6-mer frequency, TF over GST control)"
same,binding signal,[9],"1.09 fold enrichment (6-mer frequency, TF over GST control)"
same,binding signal,[10],"1.11 fold enrichment (6-mer frequency, TF over GST control)"
same,binding signal,[11],"1.03 fold enrichment (6-mer frequency, TF over GST control)"
same,binding signal,[12],"1.25 fold enrichment (6-mer frequency, TF over GST control)"
same,binding signal,[13],"1.07 fold enrichment (6-mer frequency, TF over GST control)"
same,binding signal,[14],"1.2 fold enrichment (6-mer frequency, TF over GST control)"
same,binding signal,[15],"1.13 fold enrichment (6-mer frequency, TF over GST control)"
same,binding signal,[16],"1.13 fold enrichment (6-mer frequency, TF over GST control)"
same,binding signal,[17],"1.08 fold enrichment (6-mer frequency, TF over GST control)"
same,binding signal,[18],"1.64 fold enrichment (6-mer frequency, TF over GST control)"
same,binding signal,[19],"1.18 fold enrichment (6-mer frequency, TF over GST control)"

# — publication PMC7862700, “An all-to-all approach to the identification of sequence-specific readers for epigenetic DNA modifications on cytosine”
